Measurements: the supplement of paper PMC10849652
Targets with a hit are over-represented here; the source holds about 7,900 in all. About 0.6% of all pairs of compound and target were hits.

Legend:
Experiment in all cases: log2 fold change, soluble protein after heating vs DMSO (PISA); higher = thermal stabilisation; K562 cells, 10 uM, 30 min; active = over 0.2 and 3.5 SD of the protein, either way, in both replicates (recomputed)
bafetinib = compound: Cc1ccc(NC(=O)c2ccc(CN3CC[C@H](N(C)C)C3)c(C(F)(F)F)c2)cc1Nc1nccc(-c2cncnc2)n1 [bafetinib]
Procedure, shortened: (§1)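 Soluble protein was quantified by TMTpro 16plex LC-MS/MS after channel sums were equalised. It was obtained as the supernatant after 21,000xg for 90 min from pooled aliquots of K562 cells (2×10^6 cells/mL, 10 μM compound, 30 min) heated for 3 min across 48°C-58°C and extracted in PBS with 0.5% NP-40 at 4°C. Thermal stability values are relative to control samples and come from duplicates. They are given as log2 fold changes.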

[1] = compound: Cc1cccc(CC(=O)N2CCc3c2ccc(-c2cn(C)c4ncnc(N)c24)c3F)n1
Procedure, shortened: as §1

nilotinib = compound: Cc1cn(-c2cc(NC(=O)c3ccc(C)c(Nc4nccc(-c5cccnc5)n4)c3)cc(C(F)(F)F)c2)cn1 [nilotinib]
Procedure, shortened: as §1

[2] = compound: Cc1nc(Nc2n[nH]c3c2CN(C(=O)N[C@H](CN(C)C)c2ccccc2)C3(C)C)c2sccc2n1
Procedure, shortened: as §1

dasatinib = compound: Cc1nc(Nc2ncc(C(=O)Nc3c(C)cccc3Cl)s2)cc(N2CCN(CCO)CC2)n1 [dasatinib]
Procedure, shortened: as §1

[3] = compound: Cc1ncc(-c2ccnc(Nc3ccc(S(C)(=O)=O)cc3)n2)n1C(C)C
Procedure, shortened: as §1

[4] = compound: Cn1cc(-c2ccc3c(c2)CCN3C(=O)Cc2cccc(C(F)(F)F)c2)c2c(N)ncnc21
Procedure, shortened: as §1

[5] = compound: Cn1cc(-c2ccc3nnc(C(F)(F)c4ccc5ncccc5c4)n3n2)cn1
Procedure, shortened: as §1

tipifarnib = compound: Cn1cncc1[C@@](N)(c1ccc(Cl)cc1)c1ccc2c(c1)c(-c1cccc(Cl)c1)cc(=O)n2C [tipifarnib]
Procedure, shortened: as §1

mubritinib = compound: FC(F)(F)c1ccc(/C=C/c2nc(COc3ccc(CCCCn4ccnn4)cc3)co2)cc1 [mubritinib]
Procedure, shortened: as §1

[6] = compound: NC(=O)Nc1cc(-c2cccc(F)c2)sc1C(=O)N[C@H]1CCCNC1
Procedure, shortened: as §1

[7] = compound: NC(=O)c1cnc(N[C@@H]2CCCC[C@@H]2N)nc1Nc1cccc(-n2nccn2)c1
Procedure, shortened: as §1

[8] = compound: NC1(c2ccc(-c3nc4ccn5c(=O)[nH]nc5c4cc3-c3ccccc3)cc2)CCC1
Procedure, shortened: as §1

[9] = compound: NCC(=O)Nc1ccc(-n2nc(C(F)(F)F)cc2-c2ccc3c(ccc4ccccc43)c2)cc1
Procedure, shortened: as §1

entinostat = compound: Nc1ccccc1NC(=O)c1ccc(CNC(=O)OCc2cccnc2)cc1 [entinostat]
Procedure, shortened: as §1

vorinostat = compound: O=C(CCCCCCC(=O)Nc1ccccc1)NO [vorinostat]
Procedure, shortened: as §1

citarinostat = compound: O=C(CCCCCCNC(=O)c1cnc(N(c2ccccc2)c2ccccc2Cl)nc1)NO [citarinostat]
Procedure, shortened: as §1

silmitasertib = compound: O=C(O)c1ccc2c(c1)nc(Nc1cccc(Cl)c1)c1ccncc12 [silmitasertib]
Procedure, shortened: as §1

[10] = compound: O=C1NC(=O)C(c2cnc3ccccn23)=C1c1cn2c3c(cc(F)cc13)CN(C(=O)N1CCCCC1)CC2
Procedure, shortened: as §1

[11] = compound: c1cc(OCCN2CCCCC2)cc(-c2n[nH]c3ccc(-c4nnc[nH]4)cc23)c1
Procedure, shortened: as §1

Measured: log2 fold change

ATP6AP1 (UniProt Q15904)
inactive: bafetinib -0.052 | [1] 0.025 | nilotinib 0.024 | [2] -0.041 | dasatinib 0.016 | [3] -0.041 | [4] -0.081 | [5] -0.064 | tipifarnib 0.011 | mubritinib -0.051 | [6] -0.033 | [7] -0.208 | [8] -0.149 | [9] -0.04 | entinostat 0.025 | vorinostat 0.063 | citarinostat 0.035 | silmitasertib 0.043 | [10] -0.005 | [11] -0.087

ARFGAP2 (UniProt Q8N6H7)
Sequence of UniProt Q8N6H7 (Q8N6H7 whole entry, looked up): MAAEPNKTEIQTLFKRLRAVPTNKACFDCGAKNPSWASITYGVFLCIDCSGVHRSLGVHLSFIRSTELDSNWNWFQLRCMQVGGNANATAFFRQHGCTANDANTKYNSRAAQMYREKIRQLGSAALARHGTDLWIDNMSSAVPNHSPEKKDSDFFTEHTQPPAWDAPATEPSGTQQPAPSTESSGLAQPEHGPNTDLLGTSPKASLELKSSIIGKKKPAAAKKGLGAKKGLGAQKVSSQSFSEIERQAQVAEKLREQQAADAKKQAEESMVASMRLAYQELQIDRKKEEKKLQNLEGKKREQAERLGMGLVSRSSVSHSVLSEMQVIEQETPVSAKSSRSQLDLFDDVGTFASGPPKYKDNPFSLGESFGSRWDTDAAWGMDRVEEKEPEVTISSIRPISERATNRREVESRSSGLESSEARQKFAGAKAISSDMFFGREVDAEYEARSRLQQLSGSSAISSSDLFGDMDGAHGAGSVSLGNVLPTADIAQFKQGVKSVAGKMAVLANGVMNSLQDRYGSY
inactive: bafetinib -0.006 | [1] -0.008 | nilotinib -0.045 | [2] -0.063 | dasatinib -0.096 | [3] 0.035 | [4] -0.024 | [5] -0.024 | tipifarnib -0.059 | mubritinib 0.041 | [6] -0.007 | [7] -0.097 | [8] -0.08 | [9] -0.014 | entinostat 0.037 | vorinostat -0.017 | citarinostat 0.015 | silmitasertib 0.017 | [10] -0.016 | [11] -0.035

AKT2 (UniProt P31751)
Sequence of UniProt P31751 (P31751 whole entry, looked up): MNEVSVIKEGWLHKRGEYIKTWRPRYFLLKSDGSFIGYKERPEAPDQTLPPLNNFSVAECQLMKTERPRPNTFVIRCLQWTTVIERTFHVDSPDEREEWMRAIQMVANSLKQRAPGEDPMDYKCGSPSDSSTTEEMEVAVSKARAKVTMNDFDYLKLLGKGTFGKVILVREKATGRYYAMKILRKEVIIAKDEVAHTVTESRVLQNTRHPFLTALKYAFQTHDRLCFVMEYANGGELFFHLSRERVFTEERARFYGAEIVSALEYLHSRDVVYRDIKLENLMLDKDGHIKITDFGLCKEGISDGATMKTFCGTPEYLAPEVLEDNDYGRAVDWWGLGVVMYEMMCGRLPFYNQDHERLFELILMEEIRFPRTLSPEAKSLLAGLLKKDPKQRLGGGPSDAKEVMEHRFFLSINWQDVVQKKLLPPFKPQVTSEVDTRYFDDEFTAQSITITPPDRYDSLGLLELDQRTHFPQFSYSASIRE
active: [7] -0.266 | [8] 1.18
inactive: bafetinib 0.021 | [1] 0.049 | nilotinib -0.037 | [2] -0.144 | dasatinib -0.145 | [3] -0.108 | [4] 0.019 | [5] -0.034 | tipifarnib -0.185 | mubritinib 0.037 | [6] -0.008 | [9] -0.051 | entinostat 0.085 | vorinostat 0.022 | citarinostat 0.077 | silmitasertib -0.026 | [10] -0.017 | [11] -0.013

ACP1 isoform 2 (UniProt P24666)
Sequence of UniProt P24666 (P24666 whole entry, looked up): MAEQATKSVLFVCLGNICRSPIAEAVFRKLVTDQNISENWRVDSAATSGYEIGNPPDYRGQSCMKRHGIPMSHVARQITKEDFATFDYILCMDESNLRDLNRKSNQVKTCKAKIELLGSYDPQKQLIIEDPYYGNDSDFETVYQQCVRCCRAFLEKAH
inactive: bafetinib 0.037 | [1] 0.036 | nilotinib 0.039 | [2] -0.063 | dasatinib -0.126 | [3] -0.049 | [4] -0.044 | [5] 0.022 | tipifarnib -0.146 | mubritinib 0.042 | [6] 0.048 | [7] -0.018 | [8] -0.086 | [9] -0.041 | entinostat 0.041 | vorinostat 0.159 | citarinostat 0.005 | silmitasertib -0.005 | [10] -0.149 | [11] -0.044

AKAP8 (UniProt O43823)
Sequence of UniProt O43823 (O43823 whole entry, looked up): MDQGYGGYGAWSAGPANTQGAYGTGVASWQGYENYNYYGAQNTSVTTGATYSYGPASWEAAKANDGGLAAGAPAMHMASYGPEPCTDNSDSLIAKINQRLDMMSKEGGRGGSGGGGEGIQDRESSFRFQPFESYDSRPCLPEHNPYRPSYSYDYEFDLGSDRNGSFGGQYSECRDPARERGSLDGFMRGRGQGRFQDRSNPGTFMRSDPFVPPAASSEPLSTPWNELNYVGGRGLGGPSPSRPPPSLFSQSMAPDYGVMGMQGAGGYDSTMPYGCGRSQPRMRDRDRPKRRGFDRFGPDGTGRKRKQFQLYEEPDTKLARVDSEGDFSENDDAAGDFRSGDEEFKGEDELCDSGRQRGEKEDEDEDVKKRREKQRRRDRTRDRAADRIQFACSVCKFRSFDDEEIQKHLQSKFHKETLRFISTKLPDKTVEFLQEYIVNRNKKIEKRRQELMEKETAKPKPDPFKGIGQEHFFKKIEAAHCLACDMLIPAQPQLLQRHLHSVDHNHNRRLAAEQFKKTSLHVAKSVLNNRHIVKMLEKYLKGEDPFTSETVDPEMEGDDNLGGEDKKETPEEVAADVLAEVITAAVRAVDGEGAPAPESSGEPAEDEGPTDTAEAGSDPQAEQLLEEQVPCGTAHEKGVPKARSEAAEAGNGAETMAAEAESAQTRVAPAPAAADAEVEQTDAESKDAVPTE
inactive: bafetinib -0.051 | [1] -0.008 | nilotinib -0.001 | [2] -0.044 | dasatinib -0.155 | [3] -0.042 | [4] -0.007 | [5] -0.049 | tipifarnib 0.022 | mubritinib 0.028 | [6] -0.043 | [7] -0.037 | [8] 0.023 | [9] -0.012 | entinostat -0.024 | vorinostat 0.01 | citarinostat 0.002 | silmitasertib -0.13 | [10] -0.1 | [11] -0.043

AARS2 (UniProt Q5JTZ9)
inactive: bafetinib -0.07 | [1] 0.011 | nilotinib -0.085 | [2] -0.047 | dasatinib -0.184 | [3] -0.036 | [4] 0.052 | [5] 0.05 | tipifarnib -0.063 | mubritinib -0.143 | [6] -0.029 | [7] -0.018 | [8] -0.212 | [9] -0.086 | entinostat 0.045 | vorinostat 0.015 | citarinostat 0.037 | silmitasertib -0.051 | [10] -0.026 | [11] 0.06

ACO2 (UniProt Q99798)
inactive: bafetinib 0.021 | [1] -0.025 | nilotinib -0.02 | [2] 0.013 | dasatinib -0.118 | [3] -0.013 | [4] 0.043 | [5] -0.016 | tipifarnib -0.064 | [6] 0.017 | [7] -0.04 | [8] -0.142 | [9] -0.012 | entinostat 0.039 | vorinostat 0.023 | citarinostat 0.057 | silmitasertib 0.001 | [10] -0.058 | [11] -0.042
active: mubritinib -0.522

ATP9B (UniProt O43861)
Sequence of UniProt O43861 (O43861 whole entry, looked up): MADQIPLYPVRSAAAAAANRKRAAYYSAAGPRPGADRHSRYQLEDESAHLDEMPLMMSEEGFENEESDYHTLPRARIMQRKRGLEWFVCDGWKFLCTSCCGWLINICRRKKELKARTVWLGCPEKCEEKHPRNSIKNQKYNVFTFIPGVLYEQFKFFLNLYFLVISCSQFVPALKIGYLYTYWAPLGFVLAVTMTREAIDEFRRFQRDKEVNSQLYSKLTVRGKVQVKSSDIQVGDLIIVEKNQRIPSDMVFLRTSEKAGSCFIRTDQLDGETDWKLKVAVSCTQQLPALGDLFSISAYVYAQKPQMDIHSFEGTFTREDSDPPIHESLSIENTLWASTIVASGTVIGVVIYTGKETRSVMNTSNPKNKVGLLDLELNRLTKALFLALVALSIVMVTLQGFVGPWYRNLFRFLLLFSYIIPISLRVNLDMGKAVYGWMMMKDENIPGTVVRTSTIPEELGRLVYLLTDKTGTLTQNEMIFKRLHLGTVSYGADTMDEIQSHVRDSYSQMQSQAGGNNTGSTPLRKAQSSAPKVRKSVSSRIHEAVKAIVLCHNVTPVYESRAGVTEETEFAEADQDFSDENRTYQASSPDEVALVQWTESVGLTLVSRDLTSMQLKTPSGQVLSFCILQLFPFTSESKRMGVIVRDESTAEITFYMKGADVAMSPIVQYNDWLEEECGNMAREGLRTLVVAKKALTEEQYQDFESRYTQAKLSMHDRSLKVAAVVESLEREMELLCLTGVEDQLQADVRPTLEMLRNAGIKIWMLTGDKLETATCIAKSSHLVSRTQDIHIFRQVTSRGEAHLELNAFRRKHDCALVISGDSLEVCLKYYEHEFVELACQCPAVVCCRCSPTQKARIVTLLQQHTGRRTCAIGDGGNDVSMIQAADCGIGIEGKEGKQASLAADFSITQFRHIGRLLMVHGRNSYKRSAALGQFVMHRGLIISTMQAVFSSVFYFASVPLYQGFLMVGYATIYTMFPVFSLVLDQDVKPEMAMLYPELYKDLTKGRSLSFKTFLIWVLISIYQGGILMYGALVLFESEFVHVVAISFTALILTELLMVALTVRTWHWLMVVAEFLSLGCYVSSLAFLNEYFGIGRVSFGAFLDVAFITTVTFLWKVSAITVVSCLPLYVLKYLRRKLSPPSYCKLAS
active: [6] -0.58
inactive: bafetinib -0.042 | [1] -0.042 | nilotinib -0.147 | [2] -0.149 | dasatinib -0.067 | [3] 0.038 | [4] 0.037 | [5] -0.096 | tipifarnib 0.121 | mubritinib 0.069 | [7] -0.028 | [8] 0.052 | [9] -0.029 | entinostat -0.24 | vorinostat -0.044 | citarinostat 0.135 | silmitasertib 0.071 | [10] 0.029 | [11] -0.048

ALDH18A1 (UniProt P54886)
inactive: bafetinib -0.206 | [1] 0.071 | nilotinib -0.3 | [2] -0.15 | dasatinib -0.133 | [3] 0.042 | [4] -0.202 | [5] -0.128 | tipifarnib -0.141 | [6] 0.033 | [7] -0.03 | [8] -0.34 | [9] -0.219 | entinostat 0.249 | vorinostat 0.194 | citarinostat 0.031 | silmitasertib 0.018 | [10] -0.329 | [11] -0.372
active: mubritinib -0.561

ACACB (UniProt O00763)
inactive: bafetinib 0.145 | [1] -0.021 | nilotinib -0.109 | [2] -0.251 | dasatinib -0.03 | [3] -0.026 | [4] -0.09 | [5] -0.059 | tipifarnib -0.14 | mubritinib -0.147 | [6] -0.02 | [7] -0.043 | [8] -0.047 | [9] 0.084 | entinostat 0.076 | vorinostat 0.082 | citarinostat 0.131 | silmitasertib 0.119 | [10] 0.222 | [11] -0.01

AUP1 (UniProt Q9Y679)
Sequence of UniProt Q9Y679 (Q9Y679 whole entry, looked up): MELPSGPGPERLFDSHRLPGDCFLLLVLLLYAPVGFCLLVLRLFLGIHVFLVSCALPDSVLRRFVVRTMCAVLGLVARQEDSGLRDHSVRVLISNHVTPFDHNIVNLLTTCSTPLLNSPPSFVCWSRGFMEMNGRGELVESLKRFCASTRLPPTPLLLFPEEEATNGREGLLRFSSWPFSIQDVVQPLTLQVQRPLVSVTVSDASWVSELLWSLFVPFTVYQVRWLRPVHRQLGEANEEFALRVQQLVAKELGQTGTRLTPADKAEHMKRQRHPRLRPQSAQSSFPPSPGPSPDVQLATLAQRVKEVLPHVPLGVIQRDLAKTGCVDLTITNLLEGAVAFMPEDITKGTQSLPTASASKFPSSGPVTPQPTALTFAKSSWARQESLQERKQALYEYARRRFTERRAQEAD
inactive: bafetinib -0.023 | [1] 0.11 | nilotinib -0.102 | [2] -0.055 | dasatinib -0.097 | [3] 0.018 | [4] 0.01 | [5] -0.03 | tipifarnib -0.106 | mubritinib 0.033 | [6] -0.013 | [7] -0.082 | [9] -0.107 | entinostat 0.061 | vorinostat 0.135 | citarinostat 0.067 | silmitasertib 0.019 | [10] 0.064 | [11] -0.051
active: [8] -0.236

BAD (UniProt Q92934)
Sequence of UniProt Q92934 (Q92934 whole entry, looked up): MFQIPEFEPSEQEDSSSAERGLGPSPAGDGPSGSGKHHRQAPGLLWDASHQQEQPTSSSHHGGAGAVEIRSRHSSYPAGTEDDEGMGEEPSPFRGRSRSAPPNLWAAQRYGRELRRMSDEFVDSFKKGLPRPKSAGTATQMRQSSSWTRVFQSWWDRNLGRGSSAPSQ
inactive: bafetinib -0.151 | [1] -0.046 | nilotinib 0.034 | [2] 0.009 | dasatinib 0.092 | [3] -0.069 | [4] 0.077 | [5] 0.076 | tipifarnib -0.005 | mubritinib -0.046 | [6] -0.243 | [7] 0.033 | [8] 0.101 | [9] -0.018 | entinostat -0.122 | vorinostat 0.011 | citarinostat -0.064 | silmitasertib -0.071 | [10] 0.131 | [11] -0.072

B4GALT1 (UniProt P15291)
Sequence of UniProt P15291 (P15291 whole entry, looked up): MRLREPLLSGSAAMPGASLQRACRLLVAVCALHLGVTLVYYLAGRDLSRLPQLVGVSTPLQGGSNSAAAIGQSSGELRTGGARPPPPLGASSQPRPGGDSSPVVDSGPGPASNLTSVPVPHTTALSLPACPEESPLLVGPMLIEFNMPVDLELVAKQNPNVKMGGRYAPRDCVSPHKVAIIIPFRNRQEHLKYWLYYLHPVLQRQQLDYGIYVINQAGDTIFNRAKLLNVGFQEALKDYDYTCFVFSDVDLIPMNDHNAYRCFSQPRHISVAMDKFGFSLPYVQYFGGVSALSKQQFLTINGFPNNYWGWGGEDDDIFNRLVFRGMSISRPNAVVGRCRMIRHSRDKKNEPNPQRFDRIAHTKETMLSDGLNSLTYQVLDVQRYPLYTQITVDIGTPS
inactive: bafetinib -0.062 | [1] 0.009 | nilotinib 0.066 | [2] -0.025 | dasatinib -0.083 | [3] 0.021 | [4] -0.005 | [5] 0.04 | tipifarnib 0.153 | mubritinib 0.029 | [6] 0.053 | [7] 0.114 | [8] -0.279 | [9] 0.199 | entinostat -0.01 | vorinostat -0.01 | citarinostat 0 | silmitasertib 0 | [10] -0.039 | [11] -0.027

ARFIP1 (UniProt P53367)
Sequence of UniProt P53367 (P53367 whole entry, looked up): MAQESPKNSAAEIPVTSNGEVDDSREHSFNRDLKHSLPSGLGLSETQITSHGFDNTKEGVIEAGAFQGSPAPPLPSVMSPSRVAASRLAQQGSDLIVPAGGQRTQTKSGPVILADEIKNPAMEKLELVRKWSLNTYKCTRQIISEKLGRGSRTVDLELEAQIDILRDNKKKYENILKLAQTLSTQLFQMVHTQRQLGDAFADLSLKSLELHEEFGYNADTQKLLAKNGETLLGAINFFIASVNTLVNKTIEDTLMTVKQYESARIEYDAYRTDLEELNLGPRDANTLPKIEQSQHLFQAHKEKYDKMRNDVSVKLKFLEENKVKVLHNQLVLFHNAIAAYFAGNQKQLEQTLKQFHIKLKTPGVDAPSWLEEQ
active: [5] 0.461
inactive: bafetinib -0.198 | [1] 0.077 | nilotinib -0.177 | [2] -0.148 | dasatinib -0.113 | [3] 0.05 | [4] 0.069 | tipifarnib -0.115 | mubritinib -0.054 | [6] 0.116 | [7] -0.002 | [8] -0.162 | [9] 0.062 | entinostat 0.079 | vorinostat 0.031 | citarinostat 0.121 | silmitasertib -0.011 | [10] -0.042 | [11] -0.048

ALG3 (UniProt Q92685)
inactive: bafetinib -0.047 | [1] 0.075 | nilotinib 0.002 | [2] 0.021 | dasatinib 0.031 | [3] 0.017 | [4] -0.065 | [5] 0.013 | tipifarnib -0.062 | mubritinib 0.006 | [6] -0.039 | [7] -0.037 | [8] -0.006 | [9] 0.045 | entinostat 0.172 | vorinostat -0.046 | citarinostat -0.051 | silmitasertib 0.034 | [10] -0.055 | [11] -0.027

ALDH9A1 isoform 3 (UniProt P49189)
Sequence of UniProt P49189 (P49189 whole entry, looked up): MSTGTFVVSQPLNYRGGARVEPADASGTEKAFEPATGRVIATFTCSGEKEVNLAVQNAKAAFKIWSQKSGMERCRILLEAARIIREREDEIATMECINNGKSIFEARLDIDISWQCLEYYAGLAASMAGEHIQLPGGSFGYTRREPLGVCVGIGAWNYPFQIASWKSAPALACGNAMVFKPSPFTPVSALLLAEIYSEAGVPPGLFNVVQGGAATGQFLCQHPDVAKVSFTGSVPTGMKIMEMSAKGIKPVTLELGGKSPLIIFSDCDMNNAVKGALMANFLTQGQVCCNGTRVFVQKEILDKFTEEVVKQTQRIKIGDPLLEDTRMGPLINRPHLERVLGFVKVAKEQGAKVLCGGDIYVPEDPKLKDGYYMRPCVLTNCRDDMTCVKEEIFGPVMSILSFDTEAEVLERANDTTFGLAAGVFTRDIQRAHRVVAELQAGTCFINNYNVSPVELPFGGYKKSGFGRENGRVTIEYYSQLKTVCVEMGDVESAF
inactive: bafetinib -0.003 | [1] 0.001 | nilotinib 0.012 | [2] -0.019 | dasatinib 0.025 | [3] -0.018 | [4] 0.041 | [5] 0.001 | tipifarnib -0.002 | mubritinib -0.005 | [6] 0.04 | [7] -0.025 | [8] -0.011 | [9] -0.05 | entinostat 0.003 | vorinostat -0.003 | citarinostat 0.025 | silmitasertib -0.045 | [10] -0.033 | [11] 0.015
